In PubChem BioAssay AID493248 (Broad Institute, 2011) one finds activity change, negative = inhibition data, which are given here for 66 compounds.

Screen size: about 2,300 compounds; about 1,400 (61%) were called active. Roughly 7% stayed inconclusive and do not appear here. How the calls were made is not given here. The set was probably picked from earlier hits. Not all results are given here. Potency and affinity values are given separately.

The target of this test is FAD-linked sulfhydryl oxidase ALR (Homo sapiens) (UniProt P55789). Briefly: inhibitors of human ALR sulfhydryl oxidase, dose response, biochemical, H2O2 detection, luminescence, cherry-pick (AID 493248). The note with it: purified ALR, DTT oxidation, H2O2 HRP-luminol luminescence; at 10 µM (top of the series).
FAD-linked sulfhydryl oxidase ALR (Homo sapiens), sequence (P55789 whole entry, looked up): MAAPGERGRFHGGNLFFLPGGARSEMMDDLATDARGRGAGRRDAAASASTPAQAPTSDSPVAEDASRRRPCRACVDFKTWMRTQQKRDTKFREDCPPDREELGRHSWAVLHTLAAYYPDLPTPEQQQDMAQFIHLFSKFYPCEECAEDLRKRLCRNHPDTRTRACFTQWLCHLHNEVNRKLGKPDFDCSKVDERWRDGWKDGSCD
For `Cc1ccc[n+](-c2nc([O-])sc2/C=N/Nc2ccc([N+](=O)[O-])cc2)c1`, the activity change, negative = inhibition was -43.9%.

For the compound `O=C(CNC(=O)c1ccco1)Nc1ccc(N2CCCCCC2)cc1`, the activity change, negative = inhibition is -0.183%.

Regarding `O=C(NCc1ccco1)C1CC(=O)N(c2ccc(O)cc2)C1` (stereo unspecified), the activity change, negative = inhibition is -85.4%.

As for `O=C(CN1CCN(c2ccc(O)cc2)CC1)Nc1cc(S(=O)(=O)N2CCCC2)ccc1Cl`, the activity change, negative = inhibition was -40.9%.

Regarding `COc1cc(/C=C/c2sc3ccccc3[n+]2CCCS(=O)(=O)[O-])ccc1O`, the activity change, negative = inhibition was -105%.

Take `Nc1nc(-c2ccc3c(c2)CCCC3)cs1`: the activity change, negative = inhibition is -97%.

Take `COc1ccc2c(c1)c1ncn(CCc3ccccc3)c(=O)c1n2C`: the activity change, negative = inhibition was -0.427%.

As to `O=c1[nH]c(=S)[nH]c2sccc12`, the activity change, negative = inhibition is -34.4%.

For `Cc1ccc(CNC(=O)c2ccc(CS(=O)Cc3ccccc3Cl)o2)cc1` (stereo unspecified), the activity change, negative = inhibition was -1.87%.

As to `O=c1oc2c3c4c(cc2s1)CCCN4CCC3`, the activity change, negative = inhibition is -13.7%.

As for `Cc1ccc(N2CCN(S(=O)(=O)c3ccc4c(c3)NC(=O)C(C)C(=O)N4)CC2C)cc1` (stereo unspecified), the activity change, negative = inhibition is -30.2%.

For the compound `Cc1cccc(N2CCN(C(=O)Cn3sc4nc(C)cc(C)c4c3=O)CC2C)c1` (stereo unspecified), the activity change, negative = inhibition is -57.4%.

With `CC(C)n1cc(C(=O)N2CCCC(N3CCN(c4cccc(Cl)c4)CC3)C2)cn1` (stereo unspecified), the activity change, negative = inhibition is -43.2%.

Take `O=c1oc2ccccc2cc1-c1ccc(O)cc1O`: the activity change, negative = inhibition is 371%.

With `Cc1c(Cl)c(-c2n[nH]c(=S)n2CC(C)C)nn1C`, the activity change, negative = inhibition was -54.1%.

Turning to `Cn1cc(Cl)c(-c2n[nH]c(=S)n2-c2ccc(F)cc2)n1`, the activity change, negative = inhibition is 18.2%.

With `CC(C)(C)c1ccc(C(=O)Oc2ccccc2CCC(=O)O)cc1`, the activity change, negative = inhibition was -56%.

Regarding `CC(C)(C)c1ccc(Oc2ccc(N)cn2)cc1`, the activity change, negative = inhibition is 49.2%.

As for `CC1CCN(C(=S)c2ccc(O)cc2)CC1`, the activity change, negative = inhibition was -30%.

As for `CN(C)c1ccc(C(=O)N2CCCC2)cc1`, the activity change, negative = inhibition is -10.3%.

Regarding `S=c1[nH]nc(-c2ccco2)n1/N=C/C=C/c1ccccc1`, the activity change, negative = inhibition is -45.1%.

Take `C=CCn1c(-c2sccc2C)n[nH]c1=S`: the activity change, negative = inhibition was determined as 0.591%.

Consider `CC1CCCCC1n1c(-c2cccnc2)n[nH]c1=S` (stereo unspecified), for which the activity change, negative = inhibition is -2.8%.

On to `COc1ccc(-c2n[nH]c(=S)n2Cc2ccco2)cc1`, for which the activity change, negative = inhibition was -32.4%.

On to `N#Cc1ccccc1S(=O)(=O)N1CCN(C(=O)Cc2coc3cc(O)ccc23)CC1`, for which the activity change, negative = inhibition was -102%.

For `CCN(C=NC1=NN(c2cccc(C(F)(F)F)c2)CC1)CC`, the activity change, negative = inhibition was 4.04%.

On to `CCc1ccc(OC)c(-c2csc(N)n2)c1`, for which the activity change, negative = inhibition was determined as 3.63%.

Consider `COC(=O)c1[nH]c2cc(OC)ccc2c1N=CN(C)C`, for which the activity change, negative = inhibition was -64.5%.

With `O=c1oc(-c2ccc(F)cc2)nc2ccsc12`, the activity change, negative = inhibition was -52.7%.

Turning to `O=C(Nc1ccccc1N1CCCCC1)c1cnccn1`, the activity change, negative = inhibition was -36.5%.

As for `Cc1ccc(C(=O)C2CCN(CC(=O)Nc3ccc(N(C)C)cc3)CC2)cc1`, the activity change, negative = inhibition was -106%.

Regarding `C=CCn1c(-c2cc(OC)cc(OC)c2)n[nH]c1=S`, the activity change, negative = inhibition was -54.8%.

In the case of `C=CCn1c(-c2ccc(N)cc2)nc2ccccc21`, the activity change, negative = inhibition is -33.2%.

Regarding `Cc1nnc(N2CCN(Cc3ccccc3)CC2)[nH]c1=O`, the activity change, negative = inhibition came to 42.6%.

For the compound `CCN(C(=O)CN1CCN(c2cccc(Cl)c2)CC1)c1c(N)n(Cc2ccccc2)c(=O)[nH]c1=O`, the activity change, negative = inhibition was -43.8%.

As for `CCn1c(=O)c2c3c(sc2n2c(=S)[nH]nc12)CCC3`, the activity change, negative = inhibition is -18.2%.

With `COc1cc(/C=N\NC(=O)c2ccc(-c3ccccc3)cc2)cc(OC)c1O`, the activity change, negative = inhibition was -59.8%.

For `COc1cccc(/C=N/NC(=O)CNC(=O)c2ccncc2)c1O`, the activity change, negative = inhibition is -31.5%.

For the compound `COc1cc2c(ccc3cc(OC)c(OC)c(O)c32)cc1O`, the activity change, negative = inhibition is -112%.

With `Cc1nc2ccc(-c3ccccc3)cc2o1`, the activity change, negative = inhibition was -7.02%.

`c1c2c(cc3sc(N4CCCCC4)nc13)OCO2`: the activity change, negative = inhibition was -5.07%.

For the compound `C[C@H](NC(=O)c1cc2c(cn1)[nH]c1ccccc12)C(=O)O`, the activity change, negative = inhibition is -94.7%.

On to `O=C(O)c1[nH]c2ccccc2c1NS(=O)(=O)Cc1ccccc1`, for which the activity change, negative = inhibition is -42.2%.

For `CCCn1cnc2cc(NCc3cccc(OC)c3)ccc21`, the activity change, negative = inhibition amounted to 395%.

As to `Cn1cnc2cc(NCc3ccccc3O)ccc21`, the activity change, negative = inhibition stood at 297%.

On to `Oc1ccc(-c2n[nH]c(=S)n2Cc2ccco2)cc1`, for which the activity change, negative = inhibition is -29.1%.

For `COc1ccc(C(=O)N/N=C(\Cc2ncc[nH]2)c2ccccc2)cc1`, the activity change, negative = inhibition is -40%.

With `Cc1[nH]nc(-c2ccc(O)cc2O)c1Oc1ccccc1`, the activity change, negative = inhibition is -84.3%.

In the case of `COc1ccc(S(=O)(=O)n2nc(OC(=O)c3ccco3)cc2N)cc1`, the activity change, negative = inhibition was -55.8%.

For the compound `O=C1NN(c2ccccc2)C(=O)/C1=C\c1ccccc1`, the activity change, negative = inhibition is -5.6%.

With `N/C(=N\N=C\c1ccc(O)cc1)c1nonc1N`, the activity change, negative = inhibition is -84.5%.

`Nc1cc(C(F)(F)F)ccc1C(=O)O`: the activity change, negative = inhibition was 8.42%.

As to `COc1ccccc1N1CC(C(=O)Nc2nnc(SCc3cccnc3)s2)CC1=O` (stereo unspecified), the activity change, negative = inhibition was -17.9%.

Regarding `COC(=O)c1ccc(-c2nc3cc(N)ccc3o2)cc1`, the activity change, negative = inhibition came to 72.5%.

With `Cc1ccc(-c2nc3cc(N)ccc3o2)c(C)c1`, the activity change, negative = inhibition came out at 19.5%.

As to `Cc1ccc(C)c(-c2nc3cc(N)ccc3o2)c1`, the activity change, negative = inhibition was -81.2%.

Turning to `Nc1ccc2nc(-c3cccs3)[nH]c2c1`, the activity change, negative = inhibition was -80%.

With `COc1ccc(-c2cc(C(F)F)n3ncc(C(=O)n4ccnc4C)c3n2)cc1`, the activity change, negative = inhibition is -48%.

For the compound `CCCN1CCC(=O)N([C@H](CSc2ccc(OC)cc2)CC(C)C)CC1`, the activity change, negative = inhibition amounted to 20.7%.

Turning to `O=C(O)CCn1c2c(c3ccccc31)CCCC2`, the activity change, negative = inhibition turned out to be 5.37%.

In the case of `Cc1ccc(NCCC(=O)c2cccs2)cc1C`, the activity change, negative = inhibition is -51.1%.

As for `Cc1ccc(Nc2nnns2)cc1C`, the activity change, negative = inhibition is -6.48%.

As to `CN(C)c1ccc(CN(C(=O)c2cc3ccccc3oc2=O)C2CCS(=O)(=O)C2)cc1` (stereo unspecified), the activity change, negative = inhibition is -17.6%.

Turning to `COc1ccc(NC2CCCN(C(=O)c3ccc(C)nc3)C2)cc1` (stereo unspecified), the activity change, negative = inhibition amounted to 289%.

`S=c1[nH]nc(-c2ccncc2)n1Cc1ccco1`: the activity change, negative = inhibition was -47.7%.

For `Cc1cccc(C(=O)N2CCCC(N3CCN(c4ccc(F)cc4)CC3)C2)n1` (stereo unspecified), the activity change, negative = inhibition is -66.1%.
